Data from PubChem BioAssay AID1220 (Sanford-Burnham Center for Chemical Genomics, 2008).
The whole screen tested about 190,000 compounds, of which about 1,300 (0.68%) were called active. Rule as the data show it: active = inhibition above about 50%; inactive = the rest. The full list was thinned out, with actives kept by preference.

molecular target: Mannose-6-phosphate isomerase (Homo sapiens) (UniProt P34949); experiment: human PMI inhibitors, high substrate, primary screen, biochemical, fluorescence intensity, high mannose 6-phosphate (AID 1220); settings: recombinant PMI enzyme, coupled fluorescence intensity; at 20 µM; hits give high values
Sequence (P34949 whole entry, looked up): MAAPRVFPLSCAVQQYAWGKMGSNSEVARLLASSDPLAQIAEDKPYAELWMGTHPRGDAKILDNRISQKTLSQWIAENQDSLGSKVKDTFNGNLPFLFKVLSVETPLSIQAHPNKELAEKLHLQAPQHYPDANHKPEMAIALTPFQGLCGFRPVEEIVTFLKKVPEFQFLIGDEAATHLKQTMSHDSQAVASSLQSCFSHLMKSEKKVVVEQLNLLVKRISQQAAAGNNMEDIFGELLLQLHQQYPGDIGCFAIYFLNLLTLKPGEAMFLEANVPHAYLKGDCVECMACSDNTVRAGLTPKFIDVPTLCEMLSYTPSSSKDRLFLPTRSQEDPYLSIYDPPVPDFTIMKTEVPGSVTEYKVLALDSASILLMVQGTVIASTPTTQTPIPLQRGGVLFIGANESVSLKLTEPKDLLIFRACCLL

inhibition, active:
COc1ccccc1-n1c(C)c2c(OC)cccc(=O)c2c1C 54.7%
Cc1cccc(NC2=C/C(=N/S(=O)(=O)c3cccs3)c3ccccc3C2=O)c1 56.8%
COC(=O)c1nc2ccc(N3CCOCC3)cc2c(C)c1C(=O)OC 64.4%
COc1cc(C2C(C#N)=C(N)Oc3c2ccc2ccccc32)ccc1OCC(=O)Nc1cccc(C)c1 (configuration not stated) 53.4%

inhibition, inactive:
CCOc1ccc(NC2CCN(C(C)=O)CC2)cc1 33.1%
COc1ccccc1NC(=O)CC1S/C(=N/N=C2\CCCc3ccccc32)NC1=O (configuration not stated) 6.9%
O=C(CN1CCC(C(O)(c2ccccc2)c2ccccc2)CC1)Nc1ccccc1 -1.7%
Cc1ccc(/C=c2/sc3n(c2=O)CCCN=3)o1 -24.9%
O=C(Oc1ccc(Cl)c2ccccc12)N1CCCCC1 -3.1%
Cc1cc(C)c(S(=O)(=O)c2ccccc2)c(Cl)n1 5.7%
O=C1c2ccccc2C(=O)N1CCN1CCCCC1 2.7%
O=C(NC1=NCCS1)c1ccccc1OCc1ccc(F)cc1 1.4%
CC1CCN(S(=O)(=O)c2ccc(C(=O)OCc3ccc4c(c3)OCO4)cc2)CC1 -5.5%
CN1CCN(CC(=O)Nc2ccccc2[N+](=O)[O-])CC1 -2.9%
COc1ccc2c(C)c(Cc3ccccc3)c(=O)oc2c1OC 0.1%
Cc1ccc(OCC(=O)c2cc(C)n(C)c2C)c([N+](=O)[O-])n1 42.3%
CCN1CCN(C(C(=O)NC2CCCC2)c2cc3c(cc2[N+](=O)[O-])OCO3)CC1 (configuration not stated) 46.2%
CCNc1ccc(C(=O)OCC)cc1NC(=O)c1cccc(N(C)C)c1 6.9%
Oc1ccc2ccccc2c1CNn1cnnc1 3.1%
Cc1c(C(=O)OCC(=O)Nc2ccc3c(c2)OCO3)cccc1[N+](=O)[O-] 16.9%
O=C(NCc1cccnc1)NC1CCCN1S(=O)(=O)c1ccc(Cl)cc1 (configuration not stated) -3.5%
COc1ccc(C2CC(=O)N3CN(c4ccc(C)c(Cl)c4)CSC3=C2C#N)cc1 (configuration not stated) 19.1%
CC(C)(C)NC(=O)C(c1ccc(OCC(N)=O)cc1)N(C(=O)c1cccnc1)C1CC1 (configuration not stated) -7.4%
COc1cc(C(=O)O/N=C(\N)c2ccncc2)cc(OC)c1OC -11.7%
CCC1CCCCN1C(=O)c1sc2ncnc(N(CC)CC)c2c1C (configuration not stated) -1.9%
O=C(O)C1=C[C@@H](c2ccc3c(c2)OCO3)C[C@@H](OCCCCO)O1 4%
CCC(=O)NC(c1ccc([N+](=O)[O-])cc1)c1c(O)ccc2ccccc12 (configuration not stated) 14.3%
